The nature of the test: probe aShh binding to arrayed compounds – biochemical, biotinylated probe, 635/667 nm fluorescence, primary screen (AID 1114).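 Also: probe is biotin-labelled aShh protein from a stem cell growth factor screen; measures binding of labelled protein to compounds printed on the slide; score merges feature fluorescence at 667 nm with signal-to-noise.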 The settings on record: small-molecule microarray, higher = more signal.
`COCCCNC(=O)[C@@]1(Sc2ccc(C)cc2)CC(=O)N(C2Cc3ccccc3C2)[C@@H]1c1ccc(CO)cc1I` showed a composite z-score of -0.536.

As for `C=CC[C@]1(C(=O)N(C)C)N=C(c2ccc(OCCCO)cc2)O[C@H]1c1ccccc1N=[N+]=[N-]`, the composite z-score came out at 0.158.

Consider `CCOC(=O)C1=CC[C@@H](c2ccccc2C(F)(F)F)N(S(=O)(=O)c2ccc(C)cc2)C1`, for which the composite z-score amounted to 0.584.

In the case of `CC(C)C(O)C1C=CC2C(=O)N(C)C(=O)C2N1N(c1ccccc1)c1ccccc1` (stereo not drawn), the composite z-score was found to be 0.14.

The compound `CCOC(=O)C1=CC[C@@H](c2ccc([N+](=O)[O-])cc2)N(S(=O)(=O)c2ccc(C)cc2)[C@H]1c1ccccc1` registered a composite z-score of -0.0769.

On to `[N-]=[N+]=NCc1ccccc1C[C@@]1(C(=O)N2CCCCC2)N=C(c2ccc(OCCCO)cc2)O[C@@H]1c1ccccc1N=[N+]=[N-]`, for which the composite z-score was -0.284.

The compound `C=C(/C(=C/C[C@@H](OC(=O)c1ccncc1)c1ccccc1OCCO)c1cc(C(=O)OC)ccc1OC)C(C)C` had a composite z-score of 0.3.

Take `COCCOC(=O)N1C(=O)[C@@]2(c3cc(C#CC4(O)CCCCCC4)ccc31)[C@H](C(N)=O)[C@H]1C(=O)O[C@H](c3ccccc3)[C@H](c3ccccc3)N1[C@@H]2c1ccc(O)cc1`: the composite z-score is -0.206.

Values taken from PubChem BioAssay.
